According to PubChem BioAssay (EPA / NIEHS):
Values joined by “and” are separate entries in the source; they are usually repeats but may differ in a detail not shown here. Equal values may be shown once. Records with an inconclusive call do not appear. Active and inactive are the calls of the source. The calls were made as follows, unless noted: active = hit-call score of the fitted dose curve at least 0.9, where 1 is the maximum; inactive = score below 0.9.

How the values were obtained:
[1] = ATG_M_32_TRANS: Attagene TRANS-FACTORIAL HepG2 Assay for M32 Transcription Factor (Internal Marker) (AID 2282984; active = hit-call score of the fitted dose curve at least 0.9, where 1 is the maximum); conditions: HepG2 Attagene TRANS M32 internal marker reporter
In short: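 Capillary electrophoresis of 6-FAM-labelled reporter fragments gives the signal; data fitted for gain over DMSO negative control. Source: HepG2 cells bearing transient multiple reporter transcription units, 24 h exposure.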

[2] = ATG_NFI_CIS: Attagene CIS-FACTORIAL HepG2 Assay for human Nuclear Factor I (NFI) (AID 2282989); conditions: HepG2 cis-regulatory reporter, NFI response element transcription; actives raise or lower the signal
In short: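 Transfected HepG2 liver cells, exposed 24 h, supplied total RNA for oligo(dT) reverse transcription and reporter-specific PCR. Labelled, HpaI-cut fragments were sized by capillary electrophoresis; DMSO set the baseline for bidirectional fitting.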

[3] = BSK_3C_VCAM1: BioMAP Diversity Plus: 3C Assay for Vascular cell adhesion molecule 1 (VCAM1) Biomarker Activity (AID 2282999); conditions: BioMAP 3C HUVEC, VCAM1 ELISA, cytokine-stimulated; actives raise or lower the signal
In short: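 Human umbilical vein endothelial cells (3C system), biomarker read by ELISA 24 h after dosing; bidirectional fit against DMSO baseline. Cytotoxicity tracked by SRB total-protein staining in parallel cultures at biomarker time.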

[4] = BSK_4H_Eotaxin3: BioMAP Diversity Plus: 4H Assay for Eotaxin 3 Biomarker Activity (AID 2283000); conditions: primary human endothelial cells (HUVEC); actives raise or lower the signal
In short: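 Eotaxin-3 (CCL26) levels were measured by ELISA in HUVEC primary cultures 24 h post-dosing. Gain or loss of signal was fitted in both directions, with DMSO serving as baseline and negative control.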

[5] = biological target: human Retinoid X Receptor beta (RXRb), RXRB (gene 6257) (UniProt P28702); experiment: ATG_RXRb_TRANS: Attagene TRANS-FACTORIAL HepG2 Assay for human Retinoid X Receptor beta (RXRb) (AID 2283013; active = hit-call score of the fitted dose curve at least 0.9, where 1 is the maximum)
human Retinoid X Receptor beta (RXRb), RXRB (gene 6257), sequence (P28702 whole entry, looked up): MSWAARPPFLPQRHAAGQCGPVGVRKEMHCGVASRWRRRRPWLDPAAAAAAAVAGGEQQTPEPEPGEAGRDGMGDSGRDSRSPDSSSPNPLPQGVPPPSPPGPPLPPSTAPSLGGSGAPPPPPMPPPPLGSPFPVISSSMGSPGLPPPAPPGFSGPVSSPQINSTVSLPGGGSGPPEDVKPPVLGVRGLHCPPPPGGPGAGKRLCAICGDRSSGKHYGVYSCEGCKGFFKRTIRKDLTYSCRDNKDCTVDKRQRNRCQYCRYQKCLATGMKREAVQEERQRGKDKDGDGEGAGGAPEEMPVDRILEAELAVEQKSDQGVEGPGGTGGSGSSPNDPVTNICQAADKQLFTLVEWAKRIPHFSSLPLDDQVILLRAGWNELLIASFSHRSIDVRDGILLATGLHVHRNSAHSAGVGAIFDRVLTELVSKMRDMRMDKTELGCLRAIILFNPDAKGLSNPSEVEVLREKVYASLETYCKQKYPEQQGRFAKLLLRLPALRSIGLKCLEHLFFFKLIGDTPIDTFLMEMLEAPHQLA
In short: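 Multiplexed TRANS reporter assay in HepG2; 24 h dosing; reporter mRNA by RT-PCR/CE fluorescence; gain-of-signal relative to DMSO.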

[6] = read-out: Interleukin-1 alpha (IL1a), IL1A (gene 3552); experiment: BSK_BE3C_IL1a: BioMAP Diversity Plus: BE3C Assay for Interleukin-1 alpha (IL1a) Biomarker Activity (AID 2283016); conditions: primary human bronchial epithelial cells; actives raise or lower the signal
In short: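 Cultures of primary human bronchial epithelial cells receive test chemical. After 24 h, IL-1a is quantified by ELISA, while parallel wells are fixed in TCA and SRB-stained for total protein. Changes in either direction are fitted relative to DMSO.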

[7] = read-out: Monocyte Chemoattractant Protein-1 (MCP1), CCL2 (gene 6347); experiment: BSK_4H_MCP1: BioMAP Diversity Plus: 4H Assay for Monocyte Chemoattractant Protein-1 (MCP1) Biomarker Activity (AID 2283018); conditions: primary human endothelial cells (HUVEC); actives raise or lower the signal
In short: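 Readout: MCP-1 ELISA on compound-treated HUVEC, sampled 24 h post-dosing. Baseline and negative control DMSO; bidirectional fit. Overt toxicity checked alongside by sulforhodamine B protein staining at time of biomarker measurement.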

[8] = read-out: Human Leukocyte Antigen - DR isotype (HLADR), HLA-DRA (gene 3122); experiment: BSK_3C_HLADR: BioMAP Diversity Plus: 3C Assay for Human Leukocyte Antigen - DR isotype (HLADR) Biomarker Activity (AID 2283019); conditions: primary human endothelial cells (HUVEC); actives raise or lower the signal
In short: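 HUVEC monoculture, HLA-DR measured by ELISA 24 h after chemical dosing. Fitted bidirectionally against DMSO baseline; parallel SRB staining assessed cytotoxicity, with 3C proliferation read by SRB at 48 h.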

[9] = read-out: Monokine induced gamma interferon (MIG), CXCL9 (gene 4283); experiment: BSK_3C_MIG: BioMAP Diversity Plus: 3C Assay for Monokine induced gamma interferon (MIG) Biomarker Activity (AID 2283021); conditions: primary human endothelial cells (HUVEC); actives raise or lower the signal;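 as to AC50: MIG protein level measured by immunoassay in the treated endothelial cultures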
In short: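 After 24 h of treatment, human umbilical vein endothelial cultures (3C system) had their MIG biomarker level determined by ELISA, with DMSO serving as negative control.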

[10] = BSK_3C_SRB: Viability Assessment in the BioMAP Diversity Plus: 3C Assay (AID 2283023); conditions: primary human endothelial cells (HUVEC);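 also: fitted both ways against DMSO so a hit may be signal rise or drop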
In short: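 Human umbilical vein endothelial cells in the 3C system, treated 24 h. Total protein measured by 0.1% sulforhodamine B staining after 10% TCA fixation, read at 560 nm; bidirectional fit versus DMSO.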

[11] = read-out: Pselectin, SELP (gene 6403); experiment: BSK_4H_Pselectin: BioMAP Diversity Plus: 4H Assay for Pselectin Biomarker Activity (AID 2283026); conditions: primary human endothelial cells (HUVEC); actives raise or lower the signal
In short: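 Human vascular endothelium from umbilical vein; P-selectin measured by ELISA at 24 h post-dose, with cytotoxicity checked by sulforhodamine B total-protein staining in parallel cultures (0.1% SRB after 10% TCA fixation, read at 560 nm).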

[12] = BSK_4H_SRB: Viability Assessment in the BioMAP Diversity Plus: 4H Assay (AID 2283027); conditions: primary human endothelial cells (HUVEC);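 also: cells exposed to compound for 24 h before staining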;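 as to AC50: curves fitted both ways versus DMSO so AC50 may be loss or gain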
In short: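 Human umbilical vein endothelial cells, 24 h after chemical dosing; total protein measured by 0.1% sulforhodamine B staining after 10% TCA fixation, read at 560 nm. Bidirectional fitting against DMSO.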

[13] = BSK_BE3C_SRB: Viability Assessment in the BioMAP Diversity Plus: BE3C Assay (AID 2283028); conditions: primary human bronchial epithelial cells;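 as to AC50: fitted both ways so AC50 may mark signal gain or loss versus DMSO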
In short: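 Human bronchial epithelial primary cells in confluent culture, 24 h after chemical dosing; total protein by 0.1% SRB staining after 10% TCA fixation, read at 560 nm. Bidirectional fitting versus DMSO baseline.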

[14] = read-out: Monokine induced gamma interferon (MIG), CXCL9 (gene 4283); experiment: BSK_BE3C_MIG: BioMAP Diversity Plus: BE3C Assay for Monokine induced gamma interferon (MIG) Biomarker Activity (AID 2283035); conditions: primary human bronchial epithelial cells; actives raise or lower the signal
In short: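 Primary human bronchial epithelial cells treated for 24 h; MIG levels measured by ELISA, fitted bidirectionally versus DMSO. Parallel SRB total-protein staining assessed cytotoxicity.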

[15] = read-out: Plasminogen activator inhibitor-1 (PAI1), SERPINE1 (gene 5054); experiment: BSK_BE3C_PAI1: BioMAP Diversity Plus: BE3C Assay for Plasminogen activator inhibitor-1 (PAI1) Biomarker Activity (AID 2283037); conditions: primary human bronchial epithelial cells; actives raise or lower the signal
In short: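 PAI-1 biomarker levels in treated human bronchial epithelial cells are determined by ELISA at 24 h. Both increases and decreases relative to DMSO are fitted.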

[16] = read-out: Interleukin-8 (IL8), CXCL8 (gene 3576); experiment: BSK_CASM3C_IL8: BioMAP Diversity Plus: CASM3C Assay for Interleukin-8 (IL8) Biomarker Activity (AID 2283042); conditions: primary human coronary artery smooth muscle cells; actives raise or lower the signal;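 also: IL-8 protein level quantified by ELISA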
[17] = read-out: Human Leukocyte Antigen - DR isotype (HLADR), HLA-DRA (gene 3122); experiment: BSK_CASM3C_HLADR: BioMAP Diversity Plus: CASM3C Assay for Human Leukocyte Antigen - DR isotype (HLADR) Biomarker Activity (AID 2283043); conditions: primary human coronary artery smooth muscle cells; actives raise or lower the signal;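 also: cell-surface HLA-DR protein level quantified by ELISA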
[18] = read-out: Macrophage colony-stimulating factor (MCSF), CSF1 (gene 1435); experiment: BSK_CASM3C_MCSF: BioMAP Diversity Plus: CASM3C Assay for Macrophage colony-stimulating factor (MCSF) Biomarker Activity (AID 2283044); conditions: primary human coronary artery smooth muscle cells; actives raise or lower the signal;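 also: M-CSF protein amount quantified by ELISA after 24 h exposure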
[19] = read-out: Low-density lipoprotein receptor (LDLR), LDLR (gene 3949); experiment: BSK_CASM3C_LDLR: BioMAP Diversity Plus: CASM3C Assay for Low-density lipoprotein receptor (LDLR) Biomarker Activity (AID 2283045); conditions: primary human coronary artery smooth muscle cells; actives raise or lower the signal;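 also: LDLR protein level on the cell surface quantified by ELISA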
[20] = read-out: Monocyte Chemoattractant Protein-1 (MCP1), CCL2 (gene 6347); experiment: BSK_CASM3C_MCP1: BioMAP Diversity Plus: CASM3C Assay for Monocyte Chemoattractant Protein-1 (MCP1) Biomarker Activity (AID 2283046); conditions: primary human coronary artery smooth muscle cells; actives raise or lower the signal;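 also: MCP-1 level quantified by ELISA 24 h after dosing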

Measured: AC50

Sc1nc2ccccc2s1
active: [4] 3.97 µM | [6] 0.0847 µM
inactive: all other assays above

CNC(=C[N+](=O)[O-])NCCSCc1csc(CN(C)C)n1
inactive: [1] | [2] | [5]

Oc1cccc2ccccc12
active: [4] 13.7 µM | [8] 10.5 µM | [10] 8.23 µM
not listed: [1]
inactive: all other assays above

O=[N+]([O-])c1cc(S(=O)(=O)Nc2ccccc2)ccc1Nc1ccccc1
active: [4] 26.6 µM and 25.5 µM | [6] 24 µM and 30.5 µM | [7] 27.8 µM and 20 µM | [8] 13.9 µM | [10] 30.3 µM and 30.8 µM | [11] 32.2 µM and 31.7 µM | [12] 30.5 µM and 31 µM | [13] 27.5 µM and 31.7 µM | [14] 31 µM and 34.2 µM | [15] 24.7 µM and 27.1 µM
inactive: [3] | [9] | [16] | [17] | [18] | [19] | [20]

CC/C=C\CCO
inactive: [1] | [2]

Cc1c(C(N)=O)cc([N+](=O)[O-])cc1[N+](=O)[O-]
not listed: [1] | [2] | [5]
inactive: all other assays above

OC(C(F)(F)F)(C(F)(F)F)C(O)(C(F)(F)F)C(F)(F)F
inactive: [16] | [19] | [20]
active: [3] 38.6 µM and 42.1 µM | [4] 22.3 µM and 27.4 µM | [6] 31.6 µM and 31.3 µM | [7] 21.5 µM and 10.1 µM | [8] 29.4 µM and 26.4 µM | [9] 43.7 µM and 50.9 µM | [10] 30 µM and 27.7 µM | [11] 22.1 µM and 21.4 µM | [12] 27.5 µM and 26 µM | [13] 48 µM and 48.9 µM | [14] 54.8 µM and 54.6 µM | [15] 13.9 µM and 12.5 µM | [17] 18.7 µM and 7.57 µM | [18] 49 µM and 50.5 µM

OCCOCCOCCOCCOCCO
inactive: [1] | [2]

COc1ccccc1Oc1c(NS(=O)(=O)c2ccc(C(C)(C)C)cc2)nc(-c2ncccn2)nc1OCCO
active: [4] 7.97 µM and 11.3 µM | [18] 4.05 µM and 5.31 µM
not listed: [1] | [2] | [5]
inactive: all other assays above

CCc1cc(C(N)=S)ccn1
inactive: [2] | [5]

CC1=CCCC(C)(C)C12CCC(C)O2 (stereo not given)
inactive: [1] | [2] | [5]

C1CN(CCOCCN2CCOCC2)CCO1
not listed: [1] | [2] | [5]
inactive: all other assays above

Oc1ccc(Cl)cc1C1CCCC1
inactive: [1]
active: [2] 33.4 µM | [5] 3.12 µM

CC(C)C1OCCN1CCOC(=O)NCCCCCCNC(=O)OCCN1CCOC1C(C)C (stereo not given)
not listed: [1] | [2] | [5]
inactive: all other assays above

O=C(CC(C(=O)OC1CCCCC1)S(=O)(=O)O)OC1CCCCC1 (stereo not given)
inactive: [1] | [2] | [5]

c1ccc2c(c1)Oc1ccccc1S2
inactive: [1] | [5]

CC(C)CC(=O)CC(C)CC(C)C (stereo not given)
inactive: [1] | [5] | [9] | [13] | [16] | [19]
active: [3] 35.1 µM | [4] 33.8 µM | [6] 31.5 µM | [7] 31.1 µM | [8] 35.3 µM | [10] 35.2 µM | [11] 30.1 µM | [12] 33.7 µM | [14] 34.6 µM | [15] 37.4 µM | [17] 27.3 µM | [18] 34.6 µM | [20] 34 µM

O=C(Oc1ccccc1)c1ccccc1
inactive: [2] | [5]

c1ccc(CNc2ncnc3nc[nH]c23)cc1
inactive: [2]

CCCCCCCCCCCCCCCCCC[N+](C)(C)C
inactive: [15] | [19]
active: [1] 16.2 µM | [3] 6.29 µM | [4] 1.89 µM | [6] 3.8 µM | [7] 0.664 µM | [8] 1.27 µM | [9] 7.62 µM | [10] 1.31 µM | [11] 1.34 µM | [12] 1.34 µM | [13] 3.49 µM | [14] 3.82 µM | [16] 9.19 µM | [17] 3.33 µM | [18] 3.45 µM | [20] 3.5 µM

COc1cc(CNC(=O)CCCC/C=C/C(C)C)ccc1O
active: [8] 20 µM and 9.23 µM | [17] 16.8 µM and 5.89 µM
not listed: [1] | [2] | [5]
inactive: all other assays above

COc1ccc2ccccc2c1
inactive: [1] | [5]

NC(N)=Nc1nc(CSCCC(N)=NS(N)(=O)=O)cs1
inactive: [1] | [5]

CCO[Si](CCCN)(OCC)OCC
inactive: [2]

CCC[Si](OC(C)=O)(OC(C)=O)OC(C)=O
not listed: [1] | [2] | [5]
inactive: all other assays above
